We go through 37 compounds from PMC5540273 (PLoS ONE, 2017).

SMILES strings stand for the structures.
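Note: KINOMEscan kinase panel screen.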

The subject of this test is WNK4. The conditions noted are these: concentration: 1 μM, replicates: in singlicate; n = 1.
`COc1cc(Nc2nccc(N3CCC(NC(=O)C4COc5ccccc5O4)C3)n2)cc(OC)c1OC` (stereo not shown) [GSK1379761]: the “%Inh” value is reported as 50%.
The result for `Cc1c(Cn2c(C)nn3c(=O)cc(N4CCO[C@H](C)C4)nc23)cccc1C(F)(F)F` [GSK2373690] reads 0%; that for `COc1ccc(-n2cnc3c(N)ncnc32)cc1` [SKF-97236], 0%.
With `Nc1nc(-c2ccccc2F)c(-c2ccnc3ccccc23)s1` [GW560459], the “%Inh” value turned out to be 48%.
To `O=C(Nc1n[nH]c2cc(-c3ccccc3F)ccc12)C1CC1` [SB-733371] belongs 6%; to `Cc1nnc(-c2ccc3ncn(-c4ccc(S(C)=O)cc4)c3c2)o1` (stereo not shown), 0%.
The result for `CCn1c(-c2ccoc2)nc2cnccc21` [SB-733887] reads 0%; that for `CCC(=O)c1c(-c2ccccc2)c2cc(Cl)ccc2c(=O)n1Cc1cc(S(C)(=O)=O)n(CC(F)F)n1`, 0%.
As for `FC(F)(F)c1ccc(-c2ncn(CCCN3CCOCC3)c2-c2ccncc2)cc1` [SB-217780], the “%Inh” value worked out at 0%.
For the compound `COc1ccc(CNC(=O)NC2CCN(c3ccnc(Nc4ccc(F)cc4)n3)C2)cc1` (stereo not shown) [GSK1379706], the “%Inh” value turned out to be 50%.
To `COc1cc2ncn(-c3cc(OCc4ccncc4Br)c(C(N)=O)s3)c2cc1OC` [GW854278] belongs 0%.
As for `COC(=O)c1c(-c2ccccc2)c2cc(C)ccc2c(=O)n1Cc1ccccc1`, the “%Inh” value was 0%.
`COc1ccc(-c2coc3ccc(-c4nnc(SCc5cccc(C#N)c5)o4)cc23)cc1`: the “%Inh” value worked out at 3%.
Regarding `Cc1ccc(-c2ccc3c(ccc4sc5c(c43)NC[C@@H](C)N=C5N(C)C)n2)cn1`, the “%Inh” value is listed as 0%.
The result for `O=c1cc(N2CCOCC2)nc2n(Cc3ccc(F)c(Cl)c3)ccn12` [GSK2297099] reads 6%.
The result for `COc1cc2ncn(-c3cc(OCCCc4ccccc4)c(C(N)=O)s3)c2cc1OC` [GSK205189] reads 0%; that for `CN1C(=O)C(Nc2cc(Cl)c(O)c(Cl)c2)=C(c2ccc(Cl)cc2)C1=O` [SB-404321], 0%; that for `CCC(=O)c1c(-c2ccccc2)c2cc(Cl)ccc2c(=O)n1Cc1cc(C(=O)NC2CC2)n(C)n1`, 22%.
Consider `O=C1NC(=O)C(c2ccccc2)=C1Nc1cccc(O)c1` [SB-390534], for which the “%Inh” value worked out at 9%.
To `COc1cc2nccc(Nc3cccc(Oc4ccccc4)c3)c2cc1OC.Cl` [GW284543] belongs 0%; to `Cc1nn2c(=O)cc(N3CCOCC3)nc2n1Cc1cccc(Cl)c1Cl` [GSK2342769], 0%; to `O=C(Nc1n[nH]c2nc(-c3ccccc3)c(Cl)cc12)C1CC1` [SB-734909], 0%.
The result for `Cl.NS(=O)(=O)c1cccc(Nc2cc(-c3ccc(F)cc3)n[nH]2)c1` [GW824645] reads 13%.
The result for `Cc1cc(Nc2nc(-c3cccc(C)n3)nc3ccccc23)ccn1` [GW872411] reads 0%; that for `Nc1n[nH]c2nnc(-c3ccccc3)c(-c3ccccc3)c12` [GW554060], 14%.
As to `CCC(=O)c1c(-c2ccccc2)c2cc(Cl)ccc2c(=O)n1Cc1ccc(C(=O)O)cc1`, the “%Inh” value came to 0%.
`Nc1ncnc2c1ncn2-c1cccc(F)c1` [SKF-97560]: the “%Inh” value turned out to be 54%.
On to `Cl.c1ccc(Cn2cnc3cc(Nc4ncnc5ccccc45)ccc32)cc1` [GW272142], for which the “%Inh” value was determined as 44%.
In the case of `COc1cc2nccc(Nc3ccc(OCc4ccc(NC(C)=O)cc4)cc3)c2cc1OC.Cl` [GW440135], the “%Inh” value turned out to be 0%.
To `CCS(=O)(=O)c1ccc(OC)c(Nc2ncc(-c3ccc(F)cc3)o2)c1.Cl` [GW591947] belongs 0%; to `Cc1cccc(-c2nc(Nc3ccc4c(cnn4C)c3)c3ccccc3n2)n1` [GW876731], 0%; to `CCS(=O)c1ccc(-c2coc3ccc(-c4nnc(C)o4)cc23)cc1` (stereo not shown), 11%.
In the case of `Cc1cccc(-c2cc(-c3c[nH]nc3-c3ccccn3)ccn2)c1` [GW679395], the “%Inh” value was 38%.
Regarding `COc1cccc(-n2cnc3c(N)ncnc32)c1` [SKF-97416], the “%Inh” value is 43%.
The result for `CCC(=O)c1c(-c2ccccc2)c2cc(Cl)ccc2c(=O)n1Cc1cc(S(C)(=O)=O)n(CC(N)=O)n1` reads 0%.
In the case of `CCCC(=O)Nc1n[nH]c2ncc(-c3cccc4ccccc34)cc12` [SB-642057], the “%Inh” value was determined as 0%.
Consider `Cc1nc(N(C)[C@H]2CN(C(=O)CC#N)CC[C@H]2C)c2cc[nH]c2n1`, for which the “%Inh” value stood at 0%.
